MRP reversal = MRP-mediated drug resistance reversal; differential viability (reversal), % at 10 µM; AID 602; H69AR cells + 2 uM doxorubicin, CellTiter-Glo, 72 h; actives 0.04% (n = 85,000);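 active = viability drop by adding the cancer drug above about 55%, with treated viability meeting a 40% cutoff, limit read from the data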;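 also: viability without doxorubicin minus viability with 2 µM doxorubicin for each compound; larger differential means the compound sensitizes cells more to doxorubicin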
LYP act = activators of human LYP (PTPN22) phosphatase; recombinant LYP, DiFMUP fluorescence; 0 = plate median, 100 = signal doubled; actives 0.11% (n = 96,000); activation, % at 2 µM; AID 697; Q9Y2R2;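 active = activation at 2 µM above a set limit, the mean plus 5 SD, cut at about 37% in these data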
PLAP activator = activators of human placental alkaline phosphatase | P05187 | activation fold at 20 µM | actives 1.2% (n = 96,000) | purified PLAP enzyme, luminescent substrate read-out; active compounds read high; in the data active = activation fold above about 2
Target sequence (P05187 whole entry, looked up): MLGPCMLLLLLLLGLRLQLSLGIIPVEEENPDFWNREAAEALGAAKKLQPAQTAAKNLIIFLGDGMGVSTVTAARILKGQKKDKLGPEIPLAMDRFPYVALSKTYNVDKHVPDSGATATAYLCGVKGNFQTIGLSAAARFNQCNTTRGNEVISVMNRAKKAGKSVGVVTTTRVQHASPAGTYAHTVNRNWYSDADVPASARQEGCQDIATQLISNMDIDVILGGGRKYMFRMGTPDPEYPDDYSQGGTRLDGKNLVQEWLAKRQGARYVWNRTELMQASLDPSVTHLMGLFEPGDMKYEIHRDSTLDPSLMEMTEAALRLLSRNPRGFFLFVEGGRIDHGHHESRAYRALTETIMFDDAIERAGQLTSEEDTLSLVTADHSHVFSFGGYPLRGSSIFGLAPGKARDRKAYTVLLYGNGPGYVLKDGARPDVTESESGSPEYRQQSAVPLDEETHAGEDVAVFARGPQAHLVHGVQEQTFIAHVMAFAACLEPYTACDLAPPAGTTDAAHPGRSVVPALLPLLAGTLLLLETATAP
MRP1 act = activators of MRP-1; H69AR cells + doxorubicin, viability rescue, CellTiter-Glo; viability increase, % at 10 µM; actives 0.61% (n = 140,000);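 active = viability gain under doxorubicin at or above a set limit, the compound median plus 3 SD, cut at about 4.7% in these data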;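 also: MRP-1 overexpressing cells given doxorubicin 25 µM after compound pretreatment; 18-22 h compound pretreatment then 72 h with doxorubicin before readout; 0% = doxorubicin-only wells and 100% = vehicle-treated cells without doxorubicin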
FAK inh = FAK (human) kinase inhibition | Q05397 | biochemical FAK kinase activity assay | inhibition, %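 (tested at 7 µM)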 | actives 0.84% (n = 97,000) | AID 727; in the data active = inhibition above about 19%;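 also: 0% = DMSO and 100% = reference compound high control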
LYP inh 2 = LYP (human) phosphatase inhibition | Q9Y2R2 | recombinant LYP catalytic domain, DiFMUP fluorescence | inhibition, % at 2 µM | actives 0.21% (n = 96,000) | AID 640;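 active = inhibition at 2 µM at or above a set limit, the screen mean plus 3 SD, cut at about 24% in these data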;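 also: 0% = DMSO with enzyme and 100% = enzyme fully blocked by orthovanadate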
Active calls of the source: *; nt = no result shown. This is a sample that favours compounds with a hit; in the whole collection about 2.2% have one here.

SMILES	MRP reversal	LYP act	PLAP activator	MRP1 act	FAK inh	LYP inh 2
CC(=C/c1ccco1)/C=N/NC(=O)CSc1nnc(SCc2ccc(C)cc2)s1	nt	nt	nt	2	nt	nt
COc1ccccc1/C=C1\CCCC2=C1Nc1nnnn1C2c1ccccc1OC (stereo not given)	nt	nt	nt	-6	nt	nt
C=CCc1c(C)nc(-c2ccccc2)nc1N/N=C/c1ccccc1	nt	nt	nt	8.5*	nt	nt
Cc1cccc(NC(=O)CSc2nc3ccccc3c3nc(CCc4c(C)n[nH]c4C)nn23)c1	1	-1	1.4	-2	4	3
Cc1ccn2cc(CNC(=O)c3cccs3)nc2c1	-2	4	1	1	-1	-5
COCc1cc(=O)[nH]c(Nc2nc(C)c3ccccc3n2)n1	-34	2	nt	-3	-1	1
Cc1nnc(NC(=O)CSc2nnc(CCc3nc4ccccc4[nH]3)n2C)s1	nt	19	2.1*	2	4	-20
Cc1ccc(C(=O)NCCCN2CCOCC2)o1	-2	-10	nt	0	1	7
O=C(CCc1ccccc1)N/N=C/c1cc(Br)ccc1O	nt	nt	nt	6.4*	nt	nt
CCc1ccc(-c2nc(-c3ccncc3)no2)cc1	11	4	1	5.8*	1	-5
CC1CCCC(C)N1C(=O)c1cccc2c1-c1ccccc1/C2=N/O (stereo not given)	1	1	nt	-5	14	-7
Cc1ccc(CS/C(Nc2ccccc2C)=C(\C#N)C(N)=O)c(C)c1	nt	nt	nt	-3	nt	nt
Cc1cccc(C(=O)NNC(=O)c2ccccc2)c1	nt	nt	nt	-2	nt	nt
CCCOc1cccc(-c2cc(-c3n[nH]c(=S)n3CC)c3ccccc3n2)c1	nt	-20	1.4	-5	5	24
CCN(CC)S(=O)(=O)c1cccc(NC(=O)CCSc2ccc(Cl)cc2)c1	nt	nt	nt	5.5*	nt	nt
CCC(C)[C@H](N)c1nnc(SCC(=O)Nc2cccc(Cl)c2)o1 (stereo not given in full)	9	4	2.5*	0	-9	-5
CCOC(=O)c1c(-c2cccs2)csc1NC(=O)CSc1ncn[nH]1	-2	-6	1.1	6.0*	5	5
CC1(C)O[C@@H]2C[C@H]3[C@@H]4C[C@H](F)C5=CC(=O)C=C[C@]5(C)[C@@]4(F)[C@@H](O)C[C@]3(C)[C@]2(C(=O)CO)O1	4	nt	nt	4	nt	nt
COc1ccc(Oc2cn[nH]c2-c2ccc(O)cc2O)cc1	0	1	2.2*	-1	12	-1
CC(C)(C)SCCNC(=O)/C=C/c1ccc(F)cc1	nt	nt	nt	-1	nt	nt
FC(F)(F)c1nc(-c2ccncc2)ncc1-c1nnnn1-c1ccccc1	nt	-2	1.1	-3	-1	4
O=C(Nc1nnc(C(F)(F)F)s1)C1COc2ccccc2O1 (stereo not given)	-11	0	1.1	5.3*	-3	1
NCCCCCc1nnc(SCC(=O)Nc2cccc(Cl)c2)o1	17	12	1.8	-2	-2	-16
O=C(CSc1ncn[nH]1)N1CCN(S(=O)(=O)c2ccc(Cl)cc2)CC1	-1	-5	2.1*	-1	-2	6
CCOC(=O)c1cnn(-c2ccc(Cl)cc2)c1C1CCN(C(=O)OC(C)(C)C)CC1	2	7	2.3*	-2	-2	-8
SMILES	MRP reversal	LYP act	PLAP activator	MRP1 act	FAK inh	LYP inh 2
C=CCn1c(SCC(=O)NC2CCCc3ccccc32)nnc1-c1ccncc1 (stereo not given)	nt	nt	nt	-2	nt	nt
C=CCNC(=S)NNC(=O)C(CCCC)CC(C)O (stereo not given)	-5	3	nt	-2	-2	0
Cc1ccc(S(=O)(=O)/N=C(/c2ccc(F)cc2)N2CCCCC2)cc1	nt	nt	nt	-2	nt	nt
COc1ccc(C2(O)CCN(CC(=O)Nc3nccs3)CC2)c(OC)c1	-1	7	2.4*	-2	-6	-9
O=C1c2cccc3cccc(c23)C(=O)N1c1ccncc1	-11	-7	nt	5.7*	0	6
C=CCc1c(C)nc(C)nc1N/N=C/c1ccccc1	15	10	1.5	0	-2	-7
CCc1nnc(NC(=O)CN2C(=O)c3ccccc3S2(=O)=O)s1	9	-1	1.3	-2	-2	2
COc1cc(SC)ccc1C(=O)NCCOc1ccc(Cl)cc1	nt	nt	nt	6.4*	nt	nt
O=C(Nc1nc2ccccc2[nH]1)C1CC(=O)N(c2ccc3c(c2)OCCO3)C1 (stereo not given)	3	19	2.9*	-1	2	-20
CCOC(=O)c1ccc(N2C(=O)c3n[nH]c(C)c3C2c2ccc(OC)cc2)cc1 (stereo not given)	12	-10	2.6*	0	-1	8
Cc1cc(C(=O)Nc2nnc(C(F)(F)F)s2)no1	3	-4	0.9	5.5*	-1	3
O=C(N/N=C/c1cc(Br)ccc1O)c1ccccc1Cl	nt	nt	nt	4	nt	nt
COCCn1c(SCC(=O)Nc2cc(C)nn2-c2ccccc2)nnc1-c1ccncc1	nt	nt	nt	-1	nt	nt
CCc1nnc(NC(=O)c2ccc3c(c2)C(=O)N(CC)C3=O)s1	0	4	nt	1	-1	-5
CCN1CCN(C(=O)C2c3cc(OC)c(OC)cc3C(=O)N3CCc4ccccc4C23)CC1 (stereo not given)	4	16	1.3	-1	4	-19
COC(=O)c1ccc(C2c3c(n[nH]c3C)C(=O)N2c2ccc(C)cc2)cc1 (stereo not given)	-1	3	2.3*	-1	2	-3
OCc1nc2ccccc2n1C/C=C/c1ccccc1	16	0	2*	-1	1	0
O=C(CC1SC(=NCCc2ccccc2)N(/N=C/c2cccs2)C1=O)Nc1ccc(Cl)cc1 (stereo not given)	nt	nt	nt	-5	nt	nt
c1ccc2c(c1)ncn2-c1ncnc2sc3c(c12)CCCC3	-4	-5	1	-1	-4	7
Cc1cccc(N2C(=O)CC(NNc3nc4ccccc4s3)C2=O)c1 (stereo not given)	nt	nt	nt	4.7*	nt	nt
Cc1ccc(-c2cc(C(=O)N/N=C/c3ccco3)[nH]n2)cc1	8	-4	2.2*	2	1	6
Cc1ccn2cc(CNS(=O)(=O)c3ccc(Cl)s3)nc2c1	9	-7	2.1*	-1	2	6
CSc1c(CC(=O)Nc2ccc(F)cc2)n(Cc2ccccc2)c2ccccc12	nt	nt	nt	0	nt	nt
COc1ccc2nc(NC(=O)CNS(=O)(=O)c3cccs3)sc2c1	8	8	2.5*	-2	1	-4
Cc1ccc(NC(=O)COC(=O)c2cccc3c(=O)c(C)c(-c4ccccc4)oc23)cc1	nt	nt	nt	0	nt	nt
SMILES	MRP reversal	LYP act	PLAP activator	MRP1 act	FAK inh	LYP inh 2
COc1ccccc1NC(=O)CSC(N)=O	-27	4	1.2	5.6*	1	-1
CC(C)(C)C1CCc2c(sc(NC(=O)c3cccs3)c2C(=O)N2CCCCC2)C1 (stereo not given)	-18	-9	1.3	5.0*	0	12
Cn1c(=O)cc(SCC(=O)NCCN2CCN(c3ccccc3F)CC2)c2cc(Cl)ccc21	-7	-33	1.4	-2	-3	33*
Clc1ccccc1CSc1nc2ccncc2[nH]1	0	4	2.7*	-1	10	-7
COc1ccc(-c2cc(C(=O)Nc3c(C)nn(Cc4ccccc4Cl)c3C)no2)cc1OC	-8	-7	1.1	-3	-2	4
O=C1CC(=C2c3ccccc3-c3ccccc32)C(=O)N1CCN1CCN(c2cccc(Cl)c2)CC1	-6	-24	nt	nt	2	25*
CCOC(=O)C1=C(C)OC(N)=C(C#N)C1c1c(C)nn(-c2ccc(C)cc2)c1Cl (stereo not given)	-13	-30	1.4	-3	0	33*
COc1cccc(/C=N\NC(=O)C2C(=O)NCC2c2ccccc2)c1O (stereo not given)	nt	5	2.5*	4	-6	0
Cc1ccc(-c2cc3nc(-c4ccccc4)cc(N4CCOCC4)n3n2)cc1	18	2	nt	-2	-1	-1

Screening results deposited in PubChem by several laboratories.
